MCF10A rereplic = A quantitative high throughput screen for small molecules that induce DNA re-replication in MCF 10a normal breast cells | Potency, µM (top dose mostly 46.1 µM), inactives show at the highest dose activity, positive = re-replication, hits mostly activators | MCF 10A DNA re-replication, Hoechst nuclear intensity, 48 h | hit rate 2.9% among 350,000; note: potency is the fitted concentration of half-maximal effect; % of control where 0% means no effect; nearly all actives have a fitted effect of over 50% in size
KB-V1 cytotox = qHTS assay for MDR1-selective chemotherapeutics: Primary screen using the drug-selected MDR subline cells KB-V1; KB-V1 MDR cells viability, CellTiter-Glo, 72 h; Potency, µM (doses to about 46.1 µM), most hits filed as cytotoxic; hit rate 3.4% among 400,000; note: potency is the fitted concentration of half-maximal effect; % is set by controls: 0 for no effect and ±100 for the full control effect; nearly all actives have a fitted effect of over 60% in size
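KB-V1 cells (P-gp-expressing MDR subline of KB-3-1) in phenol-red-free DMEM with 10% FBS were exposed to library compounds over a concentration series for 72 h at 37 degrees C. Viability read by CellTiter-Glo luminescence; concentration-effect curves fitted after normalization.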
IL-1B inflam inh = qHTS for Inhibitors of Inflammasome Signaling: IL-1-beta AlphaLISA Primary Screen; THP-1 LPS/ATP IL-1B secretion, AlphaLISA, 16 h; stronger effect = lower value; activity change, % at 57.5 µM; hit rate 4.7% among 360,000; in the data active = activity change below about -50%; inconclusive = mostly about -30% to -49%; note: % is set by controls: 0 for no effect and ±100 for the full control effect
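THP-1 cells pretreated 1 hr with compounds (up to 57.5 uM final), then stimulated with LPS (250 ng/mL final) plus ATP (1.25 mM final); secreted IL-1B measured by AlphaLISA after 16 hr, decreased signal indicating inhibition.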
SW480 rerep = A quantitative high throughput screen for small molecules that induce DNA re-replication in SW480 colon adenocarcinoma cells | SW480 DNA re-replication, Hoechst DNA content imaging, 48 h | Potency, µM (highest dose often 46.1 µM), inactives show at the highest dose re-replication activation, most hits filed as activators | hit rate 1.8% among 340,000; note: potency is the fitted concentration of half-maximal effect; % of control where 0% means no effect; nearly all actives have a fitted effect of over 55% in size
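Cells (250 per well) received 23 nL compound or DMSO by pin tool and were kept 48 hr at 37 C, 5% CO2. Nuclei were then stained with Hoechst for 40 min and scanned for DNA content.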
KB-3-1 tox = qHTS assay for MDR1-selective chemotherapeutics: Primary screen using the parental adenocarcinoma cell KB-3-1; KB-3-1 viability, CellTiter-Glo ATP luminescence, 72 h; Potency, µM (top dose mostly 46.1 µM), most hits filed as cytotoxic; hit rate 1.4% among 400,000; note: potency is the fitted concentration of half-maximal effect; % is set by controls: 0 for no effect and ±100 for the full control effect; nearly all actives have a fitted effect of over 60% in size
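Using CellTiter-Glo luminescence, growth of non-resistant KB-3-1 adenocarcinoma cells is assessed 72 h after pin-tool compound addition at 37 °C. Normalized responses across the concentration series yield fitted curves.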
* = called active by the depositor; i = inactive; ? = inconclusive; · = not tested or not shown; [ ] = dose if it differs, or a comment. An excerpt weighted towards active compounds, which were near 9.9% of everything screened. Unless noted, calls come from the whole dose curve; as a rule, active = well fitted curve in the direction sought with a large enough effect; inconclusive = small, poorly fitted or top-dose-only effect, or another doubt; inactive = no such curve, though single readings can be large; an effect the other way counts as inactive or inconclusive.

SMILES | MCF10A rereplic | KB-V1 cytotox | IL-1B inflam inh | SW480 rerep | KB-3-1 tox
Cc1cccc(C)c1NC(=O)/C(C#N)=C/c1ccsc1 | ? | i | -1.4 | 1.46µM* | i
COc1ccc(-c2cc(NCCc3ccncc3)n3ncnc3n2)cc1 | 3.0% | i | -65.6* | 4.2%[9.22 µM] | i
CCN(CC)c1ccc(/C=N/N2CCN(Cc3cccc4ccccc34)CC2)c(O)c1 | 49.1% | 16.4µM* | -22.7 | 5.7% | i
Cc1ccc(-c2nnc(N3CCN(CCO)CC3)c3ccccc23)cc1 | 13.2% | i | ? | -0.9% | i
O=C(c1c[nH]c2ccccc12)C(F)(F)F | 7.2% | i | 26.8 | -4.5% | i
Cc1cc(OC(=O)c2ccc(S(=O)(=O)N(C)C)cc2)c([N+](=O)[O-])c(=O)[nH]1 | 2.2% | i | 0.0 | -6.6% | i
COc1ccc(-c2cc(C)no2)cc1S(=O)(=O)N1CCN(c2cccc(C)c2)C(C)C1 (stereo not drawn) | ? | ? | -11.7 | -2.7% | 11.6µM*
C/C(=N\N(Cc1ccccc1)c1ccccc1)c1cccnc1 | 4.0% | i | -51.2* | -3.4% | i
COc1cc(OC)cc(-c2nc3nc(C)c(CCC(=O)Nc4ccc(F)cc4F)c(C)n3n2)c1 | · | i | · | · | i
Cc1ccc(C(=O)Nc2nc(C)c(C(=O)N(C)C)s2)o1 | -0.9% | i | -13.3 | -11.2% | i
Cc1cccc(NC(=O)c2ccc(CN3CCc4ccccc4C3)cc2)c1C | 23.1µM* | ? | 6.6 | 13.4% | ?
Cn1c(CNC(=O)C(Cc2ccccc2)NC(=O)c2ccccc2F)cc(=O)n(C)c1=O (stereo not drawn) | 1.3% | ? | -14.9 | -1.7% | i
CCCn1c(=O)c(C(=O)Nc2ccccc2)c(O)c2ccccc21 | 5.9% | 23.1µM* | 16.8 | -3.2% | ?
C=CCc1c(C)nc(-c2ccccc2)nc1N/N=C(\C)c1ccc(N)cc1 | -21.1% | 23.1µM* | 0.0 | 3.5% | ?
Cc1nc2ccccn2c1C(=O)CSc1ccccc1Cl | 13.4% | 16.4µM* | -20.7 | -9.3% | ?
N#C/C(=C/c1cccc(O)c1)C(=O)NCc1ccc(Cl)cc1 | ? | i | -102.6* | 20.9% | i
Cc1cccc(N2CCN(C(=O)c3cnn(-c4ccccc4)c3C3CCN(C(=O)OC(C)(C)C)CC3)CC2)c1C | · | i | · | · | ?
Cc1cc(=O)n(CC(=O)N2CCN(c3ccc(F)cc3)CC2)c2c1c(C)nn2C | · | i | · | · | i
O=C(c1cc2cc(Cl)ccc2[nH]1)N1CCN(c2ccc(F)cc2)CC1 | 20.6% | i | -85.0* | 28.8% | i
COc1ccccc1C(=O)COC(=O)c1cc([N+](=O)[O-])ccc1N1CCOCC1 | 1.9% | ? | ? | 10.7% | i
O=[N+]([O-])c1ccc(-c2ccc(/C=N/Nc3nc(NCc4ccccc4)nc(N4CCOCC4)n3)o2)cc1 | 7.31µM* | i | -91.5* | 9.2µM* | i
CCn1ccnc1CN(C)Cc1c(C(=O)N2C[C@@H](C)O[C@@H](C)C2)nc2ccc(Cl)cn12 | -6.4% | i | 17.5 | -3.1% | i
CSc1ncc(Cl)c(C(=O)Nc2cc(C(F)(F)F)ccc2Cl)n1 | · | i | · | · | i
CCCn1c2ccc(F)cc2c2nnc(SCCN3CCOCC3)nc21 | 8.3% | i | 2.4 | -3.1% | i
CC1CCN(C(=O)c2ccc3c(c2)C(=O)c2ccccc2-3)CC1 | · | i | -7.5 | · | i
SMILES | MCF10A rereplic | KB-V1 cytotox | IL-1B inflam inh | SW480 rerep | KB-3-1 tox
Cc1ccc(-n2c(=O)c3sccc3n(CC(=O)NCc3ccco3)c2=O)cc1 | 2.6% | i | 6.6 | -3.0% | i
Cc1ccc(-n2[nH]c(C)c(C=Nc3ccc4[nH]c(=O)[nH]c4c3)c2=O)cc1C | ? | ? | -17.5 | ? | ?
CC(=O)Nc1ccc(NC(=O)C(C)OC(=O)c2ccccc2NS(=O)(=O)c2cccs2)cc1 (stereo not drawn) | 11.4% | i | 15.8 | -16.9% | i
CCCc1nc(SCC(=O)c2ccc(OC)cc2)c2ccccc2n1 | ? | i | -90.1* | 8.7% | i
C=C(C)COc1ccc(-c2nc(N)ncc2-c2ccc(Cl)cc2)c(O)c1 | ? | 23.1µM* | ? | -12.6% | ?
COCCNC(=S)N1CCN(Cc2ccc3c(c2)OCO3)CC1 | 3.1% | i | 0.7 | 0.6% | i
CCOC(=O)c1c(C)[nH]c(C)c1C(=O)COC(=O)c1cc2ccccc2cc1O | ? | i | -67.0* | ? | i
Cn1c(SCC(=O)c2ccc3c(c2)Cc2ccccc2-3)nnc1-c1cccc(N)c1 | 17.9% | 16.4µM* | -5.0 | 1.7% | i
COc1ccc(S(=O)(=O)N2c3ccccc3OCC2c2ccccc2)cc1 (stereo not drawn) | 5.8µM* | 5.8µM* | 39.2 | 3.66µM* | 8.2µM*
C/C(=N\NC(=O)c1cccc(S(=O)(=O)N2CCOCC2)c1)c1ccc(OCC(=O)N(C)C)cc1 | 5.6% | i | 13.4 | -2.0% | i
N#Cc1ccc(C(=O)OCC(=O)NC(=O)NCc2ccccc2)cc1 | -1.8% | i | 11.1 | -23.9% | i
CCN1C(=NCC(C)C)N[C@@H](c2cccc(C(F)(F)F)c2)C(C(=O)OC)=C1C | -30.4% | i | ? | -3.2%[9.22 µM] | i
Cc1cccc(S(=O)(=O)NC(=O)C2(C)CCN2C(=O)Cc2ccc(C(C)(C)C)cc2)c1 (stereo not drawn) | · | i | 27.6 | · | i
CCOC(=O)c1c(NC(=O)CN2CCCc3ccccc32)sc(C(C)=O)c1C | -2.0% | 4.11µM* | 12.7 | 3.8% | i
O=C(Nc1nccs1)c1ccc(COc2ccc(F)cc2)o1 | 2.91µM* | i | -9.6 | -6.0% | i
Cc1cc(C)c2c(=O)cc(C(=O)NCc3ccc(S(N)(=O)=O)cc3)oc2c1 | · | ? | · | · | i
COc1cc(C(=O)N2CCCc3ccccc32)c([N+](=O)[O-])cc1OC | 16.4µM* | i | 0.0 | -3.5% | i
CCOC(=O)c1c(C)[nH]c(C)c1C(=O)COC(=O)/C=C/c1ccc(OC)cc1 | 7.8% | 13µM* | 9.2 | 16.4µM* | ?

Source: PubChem (National Center for Advancing Translational Sciences (NCATS))
